The full ranking holds about 110,000 compounds; the median of “z-score” is about -0.1, and the highest 2% start at about 2. Only a selection was taken, and the highest values are over-represented in it overall. Activity calls are given as the source filed them.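 The calls were made as follows: active = z-score in the third read window above 3 or below -3; inactive = the rest.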

For the experiment, the target named is Metabotropic glutamate receptor 8 (Rattus norvegicus) (UniProt P70579). In words: rat mGluR8 modulators via GIRK flux, primary screen, cell-based, thallium flux, HTS (AID 488969). Particulars: HEK293 rat mGluR8, GIRK (G protein-gated inwardly rectifying potassium channel) thallium flux, FluoZin2; at 10 µM; stronger effect = higher value; submaximal glutamate (EC20) added with thallium.
Sequence of Metabotropic glutamate receptor 8 (Rattus norvegicus) (P70579 whole entry, looked up): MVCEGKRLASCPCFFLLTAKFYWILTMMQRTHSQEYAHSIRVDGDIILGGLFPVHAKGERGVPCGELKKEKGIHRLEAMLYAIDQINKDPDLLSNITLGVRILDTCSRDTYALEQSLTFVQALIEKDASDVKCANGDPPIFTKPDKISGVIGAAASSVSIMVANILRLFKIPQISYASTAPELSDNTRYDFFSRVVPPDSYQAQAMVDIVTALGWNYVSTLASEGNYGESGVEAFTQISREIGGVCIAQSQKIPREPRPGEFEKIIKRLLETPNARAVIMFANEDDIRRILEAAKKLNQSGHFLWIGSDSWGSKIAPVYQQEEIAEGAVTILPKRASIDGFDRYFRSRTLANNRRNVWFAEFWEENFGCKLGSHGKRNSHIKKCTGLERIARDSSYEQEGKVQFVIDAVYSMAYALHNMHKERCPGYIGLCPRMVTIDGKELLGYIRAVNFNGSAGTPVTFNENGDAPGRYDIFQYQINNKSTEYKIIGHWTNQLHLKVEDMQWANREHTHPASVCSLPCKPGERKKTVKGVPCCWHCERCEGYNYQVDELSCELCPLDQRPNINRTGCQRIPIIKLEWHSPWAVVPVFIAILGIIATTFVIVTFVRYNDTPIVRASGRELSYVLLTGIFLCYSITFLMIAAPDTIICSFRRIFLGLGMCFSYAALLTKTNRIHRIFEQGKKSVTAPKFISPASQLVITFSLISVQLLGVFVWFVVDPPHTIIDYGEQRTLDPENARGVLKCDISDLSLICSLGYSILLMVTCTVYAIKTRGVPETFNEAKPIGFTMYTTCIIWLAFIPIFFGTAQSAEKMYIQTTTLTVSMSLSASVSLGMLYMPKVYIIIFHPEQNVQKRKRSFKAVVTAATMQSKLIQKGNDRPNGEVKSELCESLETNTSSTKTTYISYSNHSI
For `CCC(=O)NC(=S)Nc1ccc(NC(=O)COc2ccccc2)cc1`, the z-score came to 0.0565.
Take `CCC(Sc1nc2ccccc2c(=O)[nH]1)C(=O)O` (stereo not given): the z-score is 0.219.
In turn, `CCN(CC)CCCNc1oc(-c2cccc(Cl)c2)nc1C#N` showed a z-score of 1.31.
The compound `COc1ccc2nc(N3C(=O)CC(Cc4ccc(Cl)cc4)C3=O)sc2c1` (stereo not given) came in with a z-score of -0.21.
The same measure for `S=c1nc(-c2ccccc2)oc2c1CCCC2`: -0.0866; for `CCOc1ccc(-c2nnn(CC(=O)c3cc(OC)ccc3OC)n2)cc1`: 1.52.
`CCn1cc(C2=NC(C)CO2)c2ccccc21` (stereo not given): the z-score was -0.418.
Regarding `C/C(=N\NC(=O)C(NC(=O)c1ccccc1)C(C)C)c1ccccc1` (stereo not given), the z-score is -0.068.
As to `COc1ccc(-c2cc(C(F)(F)F)nc(SCC(N)=O)n2)cc1`, the z-score is 0.362.
Turning to `COc1cccc(-n2c(=O)[nH]cc(C(=O)Nc3ccc(NC(C)=O)cc3)c2=O)c1`, the z-score was found to be -0.503.
As to `O=S(=O)(c1ccc(Cl)c(F)c1)N1CCC(c2nc(-c3ccncc3)no2)CC1`, the z-score was 8.06 (active).
`COc1ccc(NC(=O)CSc2nnc(Cc3cccn3C)n2-c2ccc(F)cc2)cc1OC` gave a z-score of -0.626.
For the compound `CCC(=O)Nc1nnc(-c2ccc(OC)cc2)o1`, the z-score was -0.442.
Take `CCOC(=O)/C(=C\Nc1ccc(OC(F)(F)F)cc1)Sc1ncc(C(F)(F)F)cc1Cl`: the z-score was -0.436.
The same measure for `Cc1nn(-c2ccccc2)c2[nH]c(=O)c(CNCc3ccc4c(c3)OCO4)cc12`: -0.638; for `CCCC(=O)Nc1nnc(SCC)s1`: 0.0928.
Turning to `COc1cc(/C=N/OCC(=O)Nc2ccc(OC(F)F)cc2)ccc1OCc1ccccc1`, the z-score was -0.0267.
Compound `Nc1cc(=O)nc(SCC(=O)N(C2CCCCC2)C2CCCCC2)n1-c1ccccc1` registered a z-score of -0.245.
The compound `COc1cccc(NC(=O)Cn2cc3c(n2)CCCCC3)c1` came in with a z-score of 2.89.
In the case of `CCN(C(=O)CN1CCN(c2ccccc2O)CC1)c1c(N)n(Cc2ccccc2)c(=O)[nH]c1=O`, the z-score is 14.3 (active).
Take `CC1CCc2nn(CC(=O)NC3CCCC3)cc2C1` (stereo not given): the z-score is -0.653.
`COc1ccc(-c2c[n+]3c4n2CCCCC4=C(c2ccc(Br)cc2)C3)cc1` showed a z-score of 1.54.
Turning to `CN1CCOCCOCCN(C)C(=O)N2CCOCCOCCN(CCOCC2)C1=O`, the z-score was 1.25.
The same measure for `Cc1ccccc1OCC(=O)NC(=S)Nc1ccc(N2CCOCC2)c(Cl)c1`: 0.328; for `COc1cccc(OCC(=O)NNC(=O)c2ccc(-c3ccccc3)cc2)c1`: 0.902; for `COc1ccc(CNC(=O)c2cnc3n(c2=O)CCS3)cc1`: -0.183.
Consider `CCn1c(-c2ccccc2)c[nH]c1=S`, for which the z-score is 0.254.
In the case of `COC(=O)c1cccc(NC(=O)CCc2ccccc2)c1`, the z-score is -0.143.
`O=C(Cc1csc(Nc2nc(=S)[nH]c3ccccc23)n1)NCc1ccccc1Cl`: the z-score is 3.83 (active).
The compound `COC(=O)c1cccc(NC(=S)NCc2ccc(Cl)cc2)c1` showed a z-score of 0.53.
`COc1cccc(-c2nnc(NC(=O)C(C)C)o2)c1` came in with a z-score of 0.295.
Regarding `Cc1ccc2cccc(NC(=S)NC(=O)c3ccccc3)c2n1`, the z-score was 1.02.
`COc1ccc(NC(=O)c2ccco2)cc1NC(=O)c1ccc(C)cc1`: the z-score was -0.304.
`CCN(CC)S(=O)(=O)c1ccc(NC(=O)c2cc(C(=O)OC)cc([N+](=O)[O-])c2)cc1` displayed a z-score of -0.729.
In turn, `CCc1cc(=O)oc2cc3oc(C)c(C)c3cc12` gave a z-score of -0.296.
As to `Cc1nn(C)c(C)c1CN(C)C(=O)c1cc2n(n1)C(C(F)(F)F)CC(c1cccs1)N2` (stereo not given), the z-score was 0.0534.
Regarding `CN(C)c1ccnc(-n2cccc2/C=N/OCc2cccc(F)c2)c1C#N`, the z-score is -0.0405.
Take `Cc1ccc(-c2n[nH]c(=S)n2/N=C/c2cccs2)cc1`: the z-score came out at 2.22.
On to `Cc1ccc(C(=O)NNC(=O)c2cccnc2SCc2cccc([N+](=O)[O-])c2)cc1`, for which the z-score is -0.0883.
On to `CCOC(=O)C1CCN(CCC(=O)Nc2cccc(Cl)c2C)CC1`, for which the z-score is 0.732.
`C/C(=N\NC(=O)c1ccccc1)c1ccc(-n2ccnc2)cc1` showed a z-score of 2.25.
In the case of `CCCCn1nnc(NC(=O)COc2ccc(Cl)c(C)c2)n1`, the z-score is 0.0561.
Regarding `CCNS(=O)(=O)c1cc(S(C)(=O)=O)ccc1Cl`, the z-score was 8.32 (active).
The same measure for `C=C(C)C1CC=C(C)/C(=N\NC(=O)CNc2ccccc2OC)C1` (stereo not given): 0.0831.
The same measure for `Cc1ccccc1NS(=O)(=O)c1ccc(OCCNS(C)(=O)=O)cc1`: -0.0428; for `Cc1ccc2c(c1)c1c(n2CC(O)Cn2c(C)nc3ccccc32)CCCC1` (stereo not given): -0.427.
For `O=C(Nc1ccc2c(c1)OCO2)N1CCN(C(=O)C2CCCO2)CC1` (stereo not given), the z-score was 2.05.
Compound `FC(F)(F)COc1nc(N2CCCCC2)nc(N2CCNCC2)n1` had a z-score of 2.6.
Next, `CCCc1[nH]nc2c1C(c1ccc(OCCN3CCOCC3)c(OCC)c1)C(C#N)=C(N)O2` (stereo not given): -0.892.
In the case of `Cc1cc(NC(=S)NC(=O)c2ccccc2)ccc1-c1cc2ccccc2oc1=O`, the z-score is -0.165.
The same measure for `Cc1nc2ccc(NS(=O)(=O)c3ccc(C)c(C)c3)cc2s1`: -0.187.
The compound `C=CCNC(=S)Nc1sc2c(c1C(=O)OCC)CC(C)(CC)OC2` (stereo not given) displayed a z-score of 2.22.
`COc1ccc(C2SCC(=O)N2CC23CC4CC(CC(C4)C2)C3)cc1` (stereo not given) registered a z-score of -0.23.
The same measure for `CCOC(=O)c1c(C)n(C)c2ccc(OCC(O)CN(CC)CC)cc12` (stereo not given): 0.554; for `Cc1cccc(OCC(=O)Nc2nc3ccc([N+](=O)[O-])cc3s2)c1`: 2.05; for `CCOC(=S)NC(=O)c1sc2ccccc2c1Cl`: 11.1 (active).
Next, `CCN1C(=O)CC(N2CCC(Nc3ccc(OC)cc3)CC2)C1=O` (stereo not given): 0.0918; `CC(C)CNC(=S)N1CCN(C(c2ccccc2)c2ccccc2)CC1`: -0.358.
Next, `Cc1ccc(SC(=O)COc2ccccc2C)cc1`: -0.399; `O=C(OCC#CCSc1nnc(-c2ccncc2)o1)c1cccs1`: -0.0957.
`CCOC(=O)C1CCCN(C(=O)c2sc3nc(C)nc(N(CC)CC)c3c2C)C1` (stereo not given): the z-score came out at -0.328.
As to `COc1cccc(OC)c1C(=O)NC(=S)N1CCN(c2ccc(C(F)(F)F)cc2[N+](=O)[O-])CC1`, the z-score was 0.046.
`O=C(CN1CCN(C(=S)NC2CCCC2)CC1)Nc1ccc(Oc2ccccc2)cc1` had a z-score of -0.13.
For the compound `Cc1cc(C(=O)NCc2ccccc2F)cs1`, the z-score was -0.288.
The same measure for `CCCN1C2=NCCCN2c2ccccc21`: 0.397; for `O=C(CCC(=O)c1cccs1)Nc1ccc(F)c(F)c1F`: 0.32; for `Cc1ccc(NC(=S)NCc2ccccc2)cc1[N+](=O)[O-]`: 3.51 (active).
With `CC1(C)Cc2c(ccc3ccccc23)C(NNC(=O)c2cccnc2)=N1`, the z-score was 0.408.
On to `CCc1cc2cc(C(=O)Nc3ccc(F)cc3)sc2s1`, for which the z-score amounted to -0.0494.
`Cc1ccccc1OCC(O)Cn1c(=N)n(CCN2CCOCC2)c2ccccc21` (stereo not given) came in with a z-score of 1.12.
As to `C(/C=C/C=C/Nc1ccccc1)=Nc1ccccc1`, the z-score is 16.2 (active).
Turning to `Nc1ccc(S(=O)(=O)N2CCCC2)cc1`, the z-score was determined as -0.115.
Compound `O=c1c2ccc(Cl)cc2[nH]c(=S)n1Cc1cccnc1` registered a z-score of 2.08.
In turn, `Cc1ccc(N(C(C)C(=O)Nc2ccc(S(=O)(=O)N3CCOCC3)cc2)S(C)(=O)=O)cc1` (stereo not given) came in with a z-score of 0.137.
`O=[N+]([O-])c1ccccc1-c1cc(-c2ccccc2O)n[nH]1` yielded a z-score of -0.676.
`COc1ccc(-c2oc3ncn(CCN4CCOCC4)c(=N)c3c2-c2ccc(OC)cc2)cc1` showed a z-score of 2.6.
The same measure for `COc1ccc(OCC(=O)Nc2ccccc2O)cc1`: -0.431; for `CCOC(=O)c1c(C)[nH]c(C)c1C(=O)COC(=O)/C=C/c1ccc(OC(F)F)cc1`: -0.244.
Consider `Fc1ccc(NC(=S)N/N=C/c2ccc(F)c(F)c2)c(F)c1`, for which the z-score was 13 (active).
`CC(=O)Nc1ccccc1OCC(=O)c1ccc2c(c1)OCO2` gave a z-score of 2.07.
With `N#Cc1ccc(C(=O)Nc2cc(S(=O)(=O)Nc3ccc(Cl)cc3)ccc2N2CCCCC2)cc1`, the z-score amounted to -0.309.
With `Cc1ccsc1/C=N/NC(=O)C1CC(=O)N(c2ccccc2)C1` (stereo not given), the z-score is 0.243.
Take `O=C(NCCOCCOCCNC(=O)c1cccnc1)c1cccnc1`: the z-score is 0.119.
For `NC(=O)SCC(=O)Nc1cccc(Cl)c1`, the z-score turned out to be 2.86.
For `O=C(CSc1nc(-c2ccco2)cc(C(F)(F)F)n1)N1CCN(c2ccc(Cl)cc2)CC1`, the z-score is -0.455.
The same measure for `CNc1nc(SCc2ccccc2)nc(N2CCOCC2)n1`: -0.587; for `CCN(CC)CCCn1c(=S)[nH]c2ccccc2c1=O`: 0.126; for `Cc1ccccc1NC(=S)NNC(=O)c1csc2c1CCC(C)C2` (stereo not given): 8.84 (active).
In the case of `CC1=NN(c2ccccc2)C(=O)C1C(=O)c1ccccc1` (stereo not given), the z-score is -0.168.
Next, `COc1cccc(C(=O)NC(C)c2ccc(Br)cc2)c1` (stereo not given): -0.143; `Cc1ccc(N2CN=C(c3ccccc3)NC2=S)cc1`: 0.328; `CN(C)CCNc1oc(COc2ccc(-c3ccccc3)cc2)nc1C#N`: 2.06.
`CCc1nnc(NC(=O)c2cc(-c3ccccc3)nn2-c2ccccc2)s1` had a z-score of 0.27.
As to `Cn1c(SCC(=O)NNC(=O)Cc2ccccc2)nnc1-c1ccc(Cl)cc1`, the z-score was -0.126.
Take `CC(C)c1ccc2[nH]c(O)c(N=NC(=O)c3cccc(S(=O)(=O)N4CCCCC4)c3)c2c1`: the z-score is -0.156.
In turn, `COC(=O)c1ccc(Cl)c(NC(=O)CN2CCN(Cc3ccccc3)CC2)c1` had a z-score of -0.236.
The same measure for `O=C(NCc1cc(C(F)(F)F)cc(C(F)(F)F)c1)C1CC(c2c(Cl)cccc2Cl)=NO1` (stereo not given): -0.111; for `CCn1c(O)c(N=NC(=O)CNC(=O)c2ccco2)c2ccccc21`: -0.152; for `COc1cc(NCCCCCCCN)c2ncccc2c1`: 2.78.
The same measure for `CC(C)c1ccc(C(=O)N2CCCN(C(=O)c3ccc(C(C)C)cc3)CC2)cc1`: -0.119; for `COc1cc(SC#N)ccc1N=Cc1c(C)[nH]n(-c2cccc3ccccc23)c1=O`: -0.32; for `CCOc1ccc(NC(=O)CSc2nnc(C3CC3)n2N)cc1`: 0.0098.
As to `O=C(NC(=S)NCc1ccc2c(c1)OCO2)c1ccccc1`, the z-score is 1.1.
In turn, `Cc1csc(NC(=O)Cc2c[nH]c3ccccc23)n1` displayed a z-score of -0.137.
In turn, `COc1cc(/C=C2/SC(=S)NC2=O)ccc1OS(=O)(=O)c1ccc(C)cc1` came in with a z-score of -2.12.
Turning to `Cc1ccc(C)c(NC(=O)c2cc(-c3ccccc3)nn2-c2ccccc2)c1`, the z-score is 2.08.
In turn, `COc1ccc(NC(=O)/C(Cl)=C(/Cl)S(=O)(=O)Cc2ccc(C)cc2)cn1` registered a z-score of -0.418.
For the compound `O=C1CN(Cc2ccccc2)C(=NCc2ccco2)S1`, the z-score is -0.501.
The compound `Cc1ccc(C2CC2c2n[nH]c(=S)n2-c2cccc(Cl)c2)cc1` (stereo not given) gave a z-score of 0.358.
On to `CCOC(=O)c1c(C)nc2sc(C(N)=O)c(N)c2c1-c1ccccc1`, for which the z-score was -1.25.

Values taken from PubChem BioAssay AID488969 (Vanderbilt High Throughput Screening Facility, 2010).
